# High-throughput results (PubChem BioAssay)
# ATXN viability: Viability Counterscreen for Primary qHTS for Inhibitors of ATXN expression; S2 cells (HEK-293 line with an ATXN2-luciferase reporter) viability, CellTiter-Fluor protease fluorescence, 24 h; Potency, µM (top dose mostly 56.7 µM), hits mostly cytotoxic; actives 0.49% (n = 400,000); AID 651635, 2014; further: nearly all actives have a fitted effect of over 40% in size
# HepG2 viability: qHTS for Inhibitors of TGF-b: Cytotox Counterscreen; HepG2 CAGA-GFP viability, ATP luminescence, 18 h; Potency, µM (highest dose often 46.1 µM), most hits filed as cytotoxic; actives 0.76% (n = 410,000)
#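 CellTiter-Glo luminescence gave cytotoxicity after 18 hours at 37 degrees C. The cells were HepG2 CAGA-GFP in 1% FBS DMEM, stimulated with 500 pg/mL TGF-beta after compound addition. %Activity was normalised to no-cell wells (complete cell-killing) and DMSO (no toxicity), and curves were fitted and classified.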
# ATXN2 expr inh: Primary qHTS for Inhibitors of ATXN expression; HEK-293 ATXN2-luciferase reporter, luminescence, 24 h; Potency, µM (top dose mostly 57 µM), actives largely listed as inhibitors; actives 0.72% (n = 360,000); AID 1745845, 2022; further: nearly all actives have a fitted effect of over 55% in size
#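 qHTS (up to 57 uM final) was run with 24 h compound exposure of reporter cells at 37 °C. Each well was multiplexed: SteadyGlo luminescence measured ATXN2-luciferase expression after a fluorogenic Gly-Phe-AFC viability readout (25 uM final).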
# IL-1B inflam inh: qHTS for Inhibitors of Inflammasome Signaling: IL-1-beta AlphaLISA Primary Screen | THP-1 LPS/ATP IL-1B secretion, AlphaLISA, 16 h; stronger effect = lower value | activity change, % at 57.5 µM | actives 4.7% (n = 360,000) | AID 743279, 2014; in the data active means activity change below about -50%; inconclusive means mostly about -30% to -49%
#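 Secreted IL-1B measured by AlphaLISA bead assay after 16 h compound exposure of THP-1 cells; compounds (final up to 57.5 uM) added 1 h before LPS (250 ng/mL) and ATP (1.25 mM) stimulation; lower signal means less secretion.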
# TGFb SMAD3 inh: qHTS for Inhibitors of TGF-b; HepG2 CAGA-GFP TGF-b/SMAD3 reporter, GFP fluorescence, 18 h; TGF-beta stimulated, 500 pg/mL final; AID 588855, 2011; actives 1.2% (n = 410,000); Potency, µM (top dose mostly 46.1 µM), usual class: inhibitors; further: nearly all actives have a fitted effect of over 65% in size
#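 HEPG2 CAGA-GFP reporter cells (1000/well, DMEM with 1% FBS) received compounds, then recombinant TGF-beta at 500 pg/mL final for 18 hours at 37 degrees C. Per-cell GFP summed per well was normalised to unstimulated and stimulated DMSO controls before curve fitting.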
# Numbers stand for hits; . = inactive; ? = inconclusive; / = not tested or not shown. Most compounds without a hit are left out; they make up all but 5.7% or so of the library. Unless noted, the call rests on the fitted dose curve; in most records, active means well fitted curve in the direction sought with a large enough effect; inconclusive means small, poorly fitted or top-dose-only effect, or another doubt; inactive means no such curve, though single readings can be large; an effect the other way counts as inactive or inconclusive.
SMILES,ATXN viability,HepG2 viability,ATXN2 expr inh,IL-1B inflam inh,TGFb SMAD3 inh
O=C(COc1ccc(Br)cc1Cl)NCCCN1CCOCC1,.,.,.,.,.
Cc1ccc(N2C(=O)N(CC(=O)Nc3cccc(Cl)c3)C(=O)C2C)cc1 (stereo unspecified),.,.,.,-60.6,.
COc1ccc(OCC(O)CN2CCCC2)cc1 (stereo unspecified),.,12.6µM,/,.,.
CC1=CC(C)(C)Nc2ccc(OC(=O)c3ccco3)cc21,?,.,32µM,-101,.
Cc1ccc(C)c(OCC(O)CN2CCC(CN3C(=O)c4cccc5cccc(c45)C3=O)CC2)c1 (stereo unspecified),/,.,28µM,-97,?
O=C1C=CC(=O)N1CCNc1ncc(C(F)(F)F)cc1Cl,/,11µM,25µM,.,13µM
CCOc1ccc(Cl)cc1-c1cc(C(=O)NCc2ccccc2)[nH]n1,.,.,.,?,?
Cc1ccc(C)c(NC(=O)C2CCCN(S(=O)(=O)c3cccc4nsnc34)C2)c1 (stereo unspecified),.,.,.,/,?
O=c1cc(/C=C/c2ccc([N+](=O)[O-])cc2)c2ccccc2[nH]1,/,.,/,/,.
O=C(NC1CC(=O)N(c2ccc(F)cc2)C1)C(c1ccccc1)c1ccccc1 (stereo unspecified),/,.,/,/,.
O=C(c1ccco1)N1CCc2[nH]nc(-c3ccc(Cl)cc3)c2C1,.,.,.,-72.0,.
COc1cc(Cl)c(C)cc1NC(=O)c1cc(CN2CCOCC2)on1,.,.,.,/,.
O=C(c1ccc(C(F)(F)F)cc1)N1CCC(=O)N(C(COCc2ccc(C(F)(F)F)cc2)Cc2ccccc2)CC1 (stereo unspecified),?,.,?,-81.9,?
Cc1c(C)n(Cc2ccc(F)cc2)c2ccc(C(=O)Nc3ccc(Cl)cc3)cc12,/,.,/,/,.
O=C(Nc1cc(Cl)cc(Cl)c1)c1cccc(OC(F)F)c1,.,.,?,-94.8,?
Cc1ccc(Sc2ccc(NC(=O)CCl)cc2)cc1C,?,.,32µM,-79,?
Cc1ccc(-c2nc3scc(CCNC(=O)Cc4ccc(Cl)cc4)n3n2)cc1,?,.,.,/,.
COc1ccc(-n2nc3c(N4CCCC(C(=O)NCc5ccc(C)cc5)C4)nnc(C)c3c2C)cc1 (stereo unspecified),/,.,?,/,.
COc1cc2c(cc1OC)C(c1ccc(C)cc1)NC(=O)C2 (stereo unspecified),.,.,.,-61.4,.
C=C(C)C(=O)Oc1ccc(N=Nc2ccc(C)cc2)ccc1=O,32µM,.,?,?,?
CCOc1ccc(NC(=O)CC2C(=O)N(c3cccc(C)c3)C(=O)N2Cc2cccs2)cc1 (stereo unspecified),/,.,/,/,.
COc1ccccc1C1N=C(Nc2nc3ccccc3o2)NC2=C1C(=O)CC(C)(C)C2 (stereo unspecified),/,.,/,/,.
Cc1cccc(Nc2nc(N)c([N+](=O)[O-])c(N3CC(C)CC(C)C3)n2)c1 (stereo unspecified),?,11µM,.,-101,?
O=C(C=C1SCCS1)/C=C/c1ccco1,.,.,.,-92,.
C=CC[C@@H](CC(=O)N(CCO)Cc1ccccc1)C(=O)N[C@H](COC(=O)[C@@H](CC=C)CC(=O)OC(C)(C)C)C(C)(C)C,28µM,.,?,-58,.
SMILES,ATXN viability,HepG2 viability,ATXN2 expr inh,IL-1B inflam inh,TGFb SMAD3 inh
CC(=O)[C@@H]1[C@@H](C(=O)c2ccc(F)cc2)[C@]2(C(=O)Nc3ccccc32)[C@H]2C=Cc3cc(F)ccc3N12,.,.,.,-74.1,.
CCC1CN(C(=O)Nc2ccccc2C(F)(F)F)c2ccccc2S1 (stereo unspecified),/,.,/,/,.
O=C(COC(=O)c1cc(S(=O)(=O)N2CCOCC2)ccc1F)c1ccc[nH]1,.,.,.,-62.5,.
Cc1ccc(OCC(O)CN2CCOCC2)cc1 (stereo unspecified),?,.,/,.,.
CCCCCCN1C[C@@H](n2cc(C3CC3)nn2)[C@H](O)C[C@@H]1c1ccc(OC)cc1,20µM,.,?,?,?
COc1ccc(/C=N/Nc2nc(-c3cccc(S(=O)(=O)N4CCCC4)c3)cs2)cc1OC,?,.,.,.,.
Cc1nc(-c2cccc(S(=O)(=O)N3CCCCCC3)c2)cs1,.,.,.,.,.
CCCCc1c(-c2ccccc2OC)ncn1CCc1ccc(OC)cc1,/,/,?,-78.7,/
Cc1cccc(Nc2nc(N3CCN(C)CC3)nc(N)c2[N+](=O)[O-])c1,?,.,.,-70,.
O=C(Nc1ccc(S(=O)(=O)N2CCCCC2)cc1)c1ccncc1,.,.,.,.,.
COc1ccc(NC(=O)Cn2c(SCc3cccc(Cl)c3)nc3ccncc32)c(OC)c1OC,.,.,.,/,?
NC(Cc1ccc(Cl)cc1)c1csc(NC(=O)NCCc2ccccc2)n1 (stereo unspecified),28µM,.,?,.,?
COc1ccc(-c2nc3cc(C)ccc3cc2CN(C(=O)c2cc(C)nn2C)C2CC2)cc1OC,.,/,/,/,/
Cc1ccc(S(=O)(=O)N2CCN(C(=O)c3ccc4c(c3)OCO4)CC2)cc1,.,.,.,.,.
Cc1ccc(CN2C(=O)c3ccccc3Sc3ccc(C(=O)NCCN4CCOCC4)cc32)cc1,.,.,.,.,?
Cn1c(N2CCN(C(=O)Nc3ccc(F)cc3)CC2)nc2ccccc21,.,.,.,.,.
COc1ccc(Cl)cc1NC(=O)Cn1nc(C(F)(F)F)c2c1CCCC2,?,.,.,/,13µM
CC(=O)Oc1c(C)cc(Cl)cc1C(=O)Nc1ccc([N+](=O)[O-])cc1Cl,28µM,.,?,-67,?
CC(=O)Nc1ccc(NC(=O)CSc2ncc(C(=O)Nc3ccc(F)cc3)c(=O)n2C)cc1,.,.,.,-59,.
COc1ccc(NC(=O)NCCN2CCc3ccccc3C2)cc1,.,.,.,.,.
Cc1cccc(C)c1Nc1c(-c2ccccn2)nc2ccccn12,10µM,.,/,.,?
COc1ccc(S(=O)(=O)NCCc2cn3ccsc3n2)cc1,/,.,/,/,.
Cc1ccc(NC(=S)N(CCN(C)C)Cc2cc3cc(C)ccc3[nH]c2=O)cc1,.,.,.,-68,.
O=S(=O)(c1ccccc1Cl)N1CCN(c2nc(-c3ccccc3)nc3ccccc23)CC1,/,.,/,/,.
NS(=O)(=O)c1ccc(NCc2cc(Cl)ccc2OCc2ccc(F)cc2)cc1,.,.,.,-57,?
CC(C)(Cc1ccc2ccccc2c1)NC[C@@H](O)COc1cccc(Cl)c1C#N,/,/,.,/,/
